Laboratory results as given in PubChem BioAssay (Tox21).
Results filed as inconclusive are left out. Active and inactive are the calls of the source. Unless noted, calls come from the whole dose curve; as a rule, active = well fitted curve in the direction sought with a large enough effect in the repeat runs; inconclusive = weak or mixed curves; inactive = no such curve, though single readings can be large; an effect the other way counts as inactive or inconclusive.

How the values were obtained:
[1] = qHTS assay to test for compound auto fluorescence at 535 nm (green) in HEK293 cells (AID 720680)
[2] = qHTS assay to test for compound auto fluorescence at 460 nm (blue) in HEK293 cell free culture (AID 720681)
Procedure, shortened: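 Blue fluorescence (Ex 405/Em 460 nm, triamterene-equivalent) was read immediately after pin transfer of compound or DMSO into medium (DMEM, 10% FBS) without cells.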

[3] = qHTS assay to test for compound auto fluorescence at 535 nm (green) in HEK293 cell free culture (AID 720682)
Procedure, shortened: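 Compounds were pin-transferred into cell-free DMEM with 10% FBS, and green fluorescence was read at excitation 485 nm and emission 535 nm. Intensities were expressed as fluorescein-equivalent values.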

[4] = qHTS assay to test for compound auto fluorescence at 590 nm (red) in HepG2 cell free culture (AID 720684)
Procedure, shortened: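 Steps: dispense MEM/10% FBS medium, no cells; pin compound or DMSO vehicle; read red channel, Ex/Em 540/590 nm. Output given as Rose Bengal sodium equivalents.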

[5] = qHTS assay to test for compound auto fluorescence at 460 nm (blue) in HepG2 cell free culture (AID 720685)
Procedure, shortened: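 Compound (23 nL) or DMSO pinned into cell-free MEM with 10% FBS; blue fluorescence read at 405/460 nm excitation/emission, expressed as auto-fluorescence equivalency to triamterene.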

[6] = qHTS assay to test for compound auto fluorescence at 535 nm (green) in HepG2 cell free culture (AID 720686)
[7] = qHTS assay to test for compound auto fluorescence at 460 nm (blue) in HepG2 cells (AID 720687)
Procedure, shortened: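 Blue-channel autofluorescence (Ex/Em 405/460 nm, triamterene-equivalent) was measured after 1 hr compound exposure at 37 C, 5% CO2. Cells were HepG2, plated overnight at 37 C in MEM plus 10% FBS.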

[8] = molecular target: Glucocorticoid receptor (Homo sapiens) (UniProt P04150); experiment: qHTS assay to identify small molecule agonists of the glucocorticoid receptor (GR) signaling pathway (AID 720691; active = well fitted activation curve with a large enough effect in the signal ratio in the repeat runs, not every such curve was filed as active; the % refers to the signal ratio; note: potency is the fitted concentration of half-maximal effect)
Glucocorticoid receptor (Homo sapiens), sequence (P04150 whole entry, looked up): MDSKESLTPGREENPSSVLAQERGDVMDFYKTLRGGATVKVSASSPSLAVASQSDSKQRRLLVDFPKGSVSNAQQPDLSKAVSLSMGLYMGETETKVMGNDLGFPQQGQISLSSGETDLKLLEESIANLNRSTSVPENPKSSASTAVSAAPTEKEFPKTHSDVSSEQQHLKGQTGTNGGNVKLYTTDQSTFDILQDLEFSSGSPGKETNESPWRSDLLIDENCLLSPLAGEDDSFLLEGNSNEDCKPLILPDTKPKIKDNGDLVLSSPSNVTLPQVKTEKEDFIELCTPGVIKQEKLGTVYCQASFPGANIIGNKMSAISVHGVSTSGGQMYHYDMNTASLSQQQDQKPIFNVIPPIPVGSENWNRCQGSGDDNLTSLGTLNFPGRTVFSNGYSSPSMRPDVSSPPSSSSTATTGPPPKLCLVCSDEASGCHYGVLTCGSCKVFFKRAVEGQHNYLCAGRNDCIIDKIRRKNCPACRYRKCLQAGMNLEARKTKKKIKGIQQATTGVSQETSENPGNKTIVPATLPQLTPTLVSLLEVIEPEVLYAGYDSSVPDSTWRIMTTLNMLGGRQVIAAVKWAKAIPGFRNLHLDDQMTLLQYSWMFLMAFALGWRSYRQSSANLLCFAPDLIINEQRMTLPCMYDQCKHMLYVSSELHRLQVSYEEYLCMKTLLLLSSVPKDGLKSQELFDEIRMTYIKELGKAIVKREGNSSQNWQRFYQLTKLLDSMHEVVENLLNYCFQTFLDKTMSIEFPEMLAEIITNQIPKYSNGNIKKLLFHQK
Procedure, shortened: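 Reporter read-out: fluorescence intensity following 2 h room-temperature LiveBLAzer B/G FRET substrate loading. Prior step: GR-bla HeLa cells held 4 h, then treated 18 h at 37 C.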

[9] = molecular target: Glucocorticoid receptor (Homo sapiens) (UniProt P04150); experiment: qHTS assay to identify small molecule antagonists of the glucocorticoid receptor (GR) signaling pathway (AID 720692; active = well fitted inhibition curve with a large enough effect in the signal ratio in the repeat runs, not every such curve was filed as active; the % refers to the signal ratio)
Procedure, shortened: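 Dexamethasone (5 nM final) stimulated a stably integrated GRE-beta-lactamase reporter in HeLa cells during 18 h co-incubation with compounds; signal was quantified as fluorescence intensity of B/G FRET substrate after 2 h.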

[10] = qHTS assay to identify small molecule antagonists of the glucocorticoid receptor (GR) signaling pathway - cell viability counter screen (AID 720693); note: nearly all actives have a fitted effect of over 55% in size
[11] = qHTS assay for identifying genotoxic compounds that show differential cytotoxicity against isogenic chicken DT40 cell lines with known DNA damage response pathways - wild type cell line (AID 743012); note: nearly all actives have a fitted effect of over 60% in size
Procedure, shortened: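 Using parental DT40 (300 cells/well), compounds delivered in DMSO incubate 40 h at 37 C/5% CO2. CellTiter-Glo reagent then stands 30 min at room temperature, and luminescence gives cell viability.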

[12] = qHTS assay for identifying genotoxic compounds that show differential cytotoxicity against isogenic chicken DT40 cell lines with known DNA damage response pathways - Rev3 mutant cell line (AID 743014); note: nearly all actives have a fitted effect of over 55% in size
[13] = qHTS assay for identifying genotoxic compounds that show differential cytotoxicity against isogenic chicken DT40 cell lines with known DNA damage response pathways - Rad54/Ku70 mutant cell line (AID 743015); note: nearly all actives have a fitted effect of over 60% in size; note: potency is the fitted concentration of half-maximal effect
[14] = qHTS assay to identify small molecule antagonists of the androgen receptor (AR) signaling pathway - cell viability counter screen (AID 743033; note: nearly all actives have a fitted effect of over 45% in size)
[15] = molecular target: Androgen receptor (Homo sapiens) (UniProt P10275); experiment: qHTS assay to identify small molecule antagonists of the androgen receptor (AR) signaling pathway (AID 743035; active = well fitted inhibition curve with a large enough effect in the signal ratio in the repeat runs, not every such curve was filed as active; the % refers to the signal ratio)
Androgen receptor (Homo sapiens), sequence (P10275 whole entry, looked up): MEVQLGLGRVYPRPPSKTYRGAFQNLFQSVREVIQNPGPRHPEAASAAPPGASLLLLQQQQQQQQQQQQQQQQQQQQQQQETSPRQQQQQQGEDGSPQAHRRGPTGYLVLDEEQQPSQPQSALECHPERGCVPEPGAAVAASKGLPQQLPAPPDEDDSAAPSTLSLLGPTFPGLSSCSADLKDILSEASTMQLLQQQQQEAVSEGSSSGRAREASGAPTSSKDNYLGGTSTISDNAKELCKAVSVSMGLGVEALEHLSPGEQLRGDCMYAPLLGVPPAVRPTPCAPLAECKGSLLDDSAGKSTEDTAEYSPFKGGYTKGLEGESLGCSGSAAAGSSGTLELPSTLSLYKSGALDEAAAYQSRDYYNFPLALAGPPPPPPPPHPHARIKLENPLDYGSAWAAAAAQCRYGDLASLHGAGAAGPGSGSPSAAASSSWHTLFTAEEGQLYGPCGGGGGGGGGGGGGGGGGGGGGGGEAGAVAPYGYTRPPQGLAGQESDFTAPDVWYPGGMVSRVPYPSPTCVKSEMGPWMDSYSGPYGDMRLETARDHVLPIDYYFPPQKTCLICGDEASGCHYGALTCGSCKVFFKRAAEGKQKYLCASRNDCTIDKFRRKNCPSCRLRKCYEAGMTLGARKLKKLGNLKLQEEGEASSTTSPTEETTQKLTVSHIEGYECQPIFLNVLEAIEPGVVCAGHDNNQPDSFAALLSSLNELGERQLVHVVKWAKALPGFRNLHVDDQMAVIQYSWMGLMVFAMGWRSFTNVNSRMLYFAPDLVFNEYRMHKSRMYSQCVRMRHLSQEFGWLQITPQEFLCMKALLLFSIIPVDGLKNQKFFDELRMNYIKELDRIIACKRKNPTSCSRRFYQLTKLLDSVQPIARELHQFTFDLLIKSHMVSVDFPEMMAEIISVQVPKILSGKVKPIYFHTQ
Procedure, shortened: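 Using qHTS, AR-UAS-bla GripTite HEK293 cells received compound, then R1881, and were cultured 16 h at 37C/5% CO2 before a 2 h room-temperature LiveBLAzer B/G FRET substrate step and fluorescence measurement.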

[16] = molecular target: Androgen receptor (Homo sapiens) (UniProt P10275); experiment: qHTS assay to identify small molecule agonists of the androgen receptor (AR) signaling pathway (AID 743036; active = well fitted activation curve with a large enough effect in the signal ratio in the repeat runs, with a control signal flat, not every such curve was filed as active; the % refers to the signal ratio)
Procedure, shortened: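 Activation was read as beta-lactamase FRET signal from LiveBLAzer B/G substrate, added for 2 h at room temperature. Before that, GeneBLAzer AR-UAS-bla GripTite (HEK293) cells had 16 h compound exposure at 37C.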

[17] = molecular target: Androgen receptor (Homo sapiens) (UniProt P10275); experiment: qHTS assay to identify small molecule agonists of the androgen receptor (AR) signaling pathway using the MDA cell line (AID 743040; note: nearly all actives have a fitted effect of over 20% in size)
Procedure, shortened: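 Cells plated, 5 h at 37C/0% CO2; compound or DMSO pinned; 16 h at 37C; ONE-Glo added; luminescence measured after 30 min at room temperature. Reporter line: MDA-kb2 with MMTV-luciferase responsive to AR and GR.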

[18] = qHTS assay to identify small molecule antagonists of the androgen receptor (AR) signaling pathway using the MDA cell line - cell viability counter screen (AID 743041; note: nearly all actives have a fitted effect of over 45% in size)
Procedure, shortened: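 Cells were plated at 3,000 per well and left 5 h. Compounds in DMSO were then pinned in, followed by R1881. After 16 h at 37C, CellTiter-Fluor fluorescence gave viability.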

[19] = molecular target: Androgen receptor (Homo sapiens) (UniProt P10275); experiment: qHTS assay to identify small molecule antagonists of the androgen receptor (AR) signaling pathway using the MDA cell line (AID 743042; note: nearly all actives have a fitted effect of over 55% in size)
Procedure, shortened: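 Antagonist mode: compounds plus R1881 agonist added to MDA-kb2 AR-luc cells, incubated 16 h at 37C. Luciferase reporter luminescence quantified, with multiplexed CellTiter-Fluor readout for cell viability.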

[20] = qHTS assay to test for compound auto fluorescence at 590 nm (red) in HEK293 cell free culture (AID 720683)
Procedure, shortened: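 Red-channel autofluorescence of compounds in culture medium (DMEM, 10% FBS), no cells, measured at 540/590 nm. Rose Bengal sodium is the reference fluorophore for equivalence.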

Measured: Potency

CCCCOCCOC(=O)COc1cc(Cl)c(Cl)cc1Cl
not listed: [20]
inactive: all other assays above

Cc1ncc(COP(=O)(O)O)c(C=O)c1O
inactive: [1] | [2] | [3] | [20] | [5] | [6] | [8] | [9] | [10] | [13] | [14]

CCOC(=O)OC(C)OC1=C(C(=O)Nc2ccccn2)N(C)S(=O)(=O)c2ccccc21 (stereo not drawn)
inactive: [1] | [2] | [3] | [4] | [5] | [6] | [7] | [10]
active: [8] 5.35 µM | [13] 0.944 µM

CC1=C(C/C=C(\C)CCC[C@H](C)CCC[C@H](C)CCCC(C)C)C(=O)c2ccccc2C1=O
not listed: [4] | [7] | [15] | [16] | [17] | [19]
inactive: all other assays above

CC(C)C[C@@H](N)C(=O)O
not listed: [7] | [8] | [9] | [15] | [16] | [17] | [19] | [20]
inactive: all other assays above

CCCCCCCCCCCCCCC(=O)O
inactive: [1] | [2] | [3] | [4] | [5] | [6] | [7] | [10] | [14] | [18]

O=S(=O)(O)c1cccc2ccccc12
not listed: [4] | [9] | [13] | [14] | [15] | [16] | [17] | [19]
inactive: all other assays above
